Assay results reported in PubChem BioAssay (NCATS).
Inconclusive results are not listed. Where a call stands in place of a potency, no number is given. The source made the active and inactive calls. Calls follow the shape of the full dose curve.

Experiment: Primary qHTS for inhibitors of MERS-S pseudo-typed particle cell entry (AID 1479149); also: nearly all actives have a fitted effect of over 60% in size; also: potency is read from the fitted curve at half-maximal effect
Details: MERS-S pseudotyped particle entry, luciferase; series mostly up to 57.1 µM

With `CCOC(=O)[C@H](CCc1ccccc1)N[C@@H](C)C(=O)N1Cc2ccccc2C[C@H]1C(=O)O` as the molecule, how does the Potency read?
Its Potency is “inactive”.

With `CCCc1nc2c(C)cc(-c3nc4ccccc4n3C)cc2n1Cc1ccc(-c2ccccc2C(=O)O)cc1` as the molecule, how does the Potency read?
The Potency was “inactive”.

For `CN(C)c1nc(N(C)C)nc(N(C)C)n1`, which Potency is on record?
Its Potency is “inactive”.

For `CO/N=C(\C(=O)N[C@@H]1C(=O)N2C(C(=O)O)=C(CSc3nc(=O)c(O)nn3C)CS[C@H]12)c1csc(N)n1`, which Potency is on record?
The Potency was “inactive”.

With `OCCN1C[C@H](O)[C@@H](O)[C@H](O)[C@H]1CO` as the molecule, how does the Potency read?
Its Potency is “inactive”.

Which Potency does the source give for `Cc1ccc(C)c(OCCCC(C)(C)C(=O)O)c1` here?
Its Potency is “inactive”.

For `CC12CC3CC(C)(C1)CC(N)(C3)C2`, which Potency is on record?
The Potency was “inactive”.

For `COC(=O)C1=C(C)NC(C)=C(C(=O)OC(C)C)C1c1cccc2nonc12` (stereo unspecified), which Potency is on record?
The Potency was “inactive”.

With `OC(Cn1cncn1)(Cn1cncn1)c1ccc(F)cc1F` as the molecule, how does the Potency read?
The Potency was “inactive”.

With `NC1[C@H]2CN(c3nc4c(cc3F)c(=O)c(C(=O)O)cn4-c3ccc(F)cc3F)C[C@@H]12` (stereo partly specified) as the molecule, how does the Potency read?
Its Potency is “inactive”.

Which Potency does the source give for `COC(=O)Nc1nc2ccc(C(=O)c3ccccc3)cc2[nH]1` here?
Its Potency is “inactive”.

With `CC[C@@H]([C@H](C)O)n1ncn(-c2ccc(N3CCN(c4ccc(OC[C@@H]5CO[C@@](Cn6cncn6)(c6ccc(F)cc6F)C5)cc4)CC3)cc2)c1=O` as the molecule, how does the Potency read?
Its Potency is 12.6 µM (active).

For `CCOC(=O)c1ncn2c1CN(C)C(=O)c1cc(F)ccc1-2`, which Potency is on record?
The Potency was “inactive”.

For `Cc1ccccc1N1C(=O)c2cc(S(N)(=O)=O)c(Cl)cc2NC1C` (stereo unspecified), which Potency is on record?
Its Potency is “inactive”.

For `NC12CC3CC(CC(C3)C1)C2`, which Potency is on record?
The Potency was “inactive”.

For `O=C(O)c1cn(C2CC2)c2cc(N3CCNCC3)c(F)cc2c1=O`, which Potency is on record?
Its Potency is “inactive”.

Which Potency does the source give for `CC(C)NCC(O)c1ccc(O)c(O)c1` (stereo unspecified) here?
Its Potency is “inactive”.

With `COCCCOc1cc(C[C@@H](C[C@H](N)[C@@H](O)C[C@H](C(=O)NCC(C)(C)C(N)=O)C(C)C)C(C)C)ccc1OC` as the molecule, how does the Potency read?
The Potency was “inactive”.

For `CCC1(c2ccccc2)C(=O)NCNC1=O`, which Potency is on record?
The Potency was “inactive”.

With `C=C(c1ccc(C(=O)O)cc1)c1cc2c(cc1C)C(C)(C)CCC2(C)C` as the molecule, how does the Potency read?
Its Potency is “inactive”.

With `CN(CCOc1ccc(CC2SC(=O)NC2=O)cc1)c1ccccn1` (stereo unspecified) as the molecule, how does the Potency read?
The Potency was “inactive”.

Which Potency does the source give for `NC(=O)OCC(COC(N)=O)c1ccccc1` here?
Its Potency is “inactive”.

For `CCCN[C@H]1CCc2nc(N)sc2C1`, which Potency is on record?
Its Potency is “inactive”.

Which Potency does the source give for `O=NN(CCCl)C(=O)NC1CCCCC1` here?
The Potency was “inactive”.

Which Potency does the source give for `C[C@@H](O)[C@H]1C(=O)N2C(C(=O)O)=C(S[C@@H]3CN[C@H](C(=O)N(C)C)C3)[C@H](C)[C@H]12` here?
Its Potency is “inactive”.

For `N[C@@H]1CONC1=O`, which Potency is on record?
The Potency was “inactive”.

Which Potency does the source give for `NC(=O)NO` here?
Its Potency is “inactive”.

With `Cc1nccn1CC1CCc2c(c3ccccc3n2C)C1=O` (stereo unspecified) as the molecule, how does the Potency read?
Its Potency is “inactive”.

With `CN(C)/N=N/c1nc[nH]c1C(N)=O` as the molecule, how does the Potency read?
Its Potency is “inactive”.

Which Potency does the source give for `NC[C@H](O)c1ccc(O)c(O)c1` here?
Its Potency is “inactive”.

Which Potency does the source give for `C[C@@H](c1ncncc1F)C(O)(Cn1cncn1)c1ccc(F)cc1F` (stereo partly specified) here?
The Potency was “inactive”.

For `CC(=O)Oc1cc2c(s1)CCN(C(C(=O)C1CC1)c1ccccc1F)C2` (stereo unspecified), which Potency is on record?
Its Potency is “inactive”.

With `CC1(C)S[C@@H]2[C@H](NC(=O)C(C(=O)O)c3ccccc3)C(=O)N2[C@H]1C(=O)O` (stereo partly specified) as the molecule, how does the Potency read?
The Potency was “inactive”.

Which Potency does the source give for `CCn1cc(C(=O)O)c(=O)c2cc(F)c(N3CCNCC3)cc21` here?
The Potency was “inactive”.

Which Potency does the source give for `CC(C(=O)O)c1cccc(C(=O)c2ccccc2)c1` (stereo unspecified) here?
Its Potency is “inactive”.

For `CN(C)CCc1c[nH]c2ccc(CS(=O)(=O)N3CCCC3)cc12`, which Potency is on record?
The Potency was “inactive”.

Which Potency does the source give for `CCn1cc(C(=O)O)c(=O)c2ccc(C)nc21` here?
Its Potency is “inactive”.

Which Potency does the source give for `CCOc1ccccc1OCCN[C@H](C)Cc1ccc(OC)c(S(N)(=O)=O)c1` here?
The Potency was “inactive”.

Experiment: Primary qHTS for Vero E6 cytotoxicity: counterscreen for inhibitors of SARS-S pseudo-typed particle cell entry (AID 1479150)
Details: cell viability; series mostly up to 57.1 µM

Which Potency does the source give for `CCOC(=O)[C@H](CCc1ccccc1)N[C@@H](C)C(=O)N1Cc2ccccc2C[C@H]1C(=O)O` here?
Its Potency is “inactive”.

For `CCCc1nc2c(C)cc(-c3nc4ccccc4n3C)cc2n1Cc1ccc(-c2ccccc2C(=O)O)cc1`, which Potency is on record?
The Potency was “inactive”.

Which Potency does the source give for `CN(C)c1nc(N(C)C)nc(N(C)C)n1` here?
The Potency was “inactive”.

For `CO/N=C(\C(=O)N[C@@H]1C(=O)N2C(C(=O)O)=C(CSc3nc(=O)c(O)nn3C)CS[C@H]12)c1csc(N)n1`, which Potency is on record?
The Potency was “inactive”.

With `OCCN1C[C@H](O)[C@@H](O)[C@H](O)[C@H]1CO` as the molecule, how does the Potency read?
Its Potency is “inactive”.

Which Potency does the source give for `Cc1ccc(C)c(OCCCC(C)(C)C(=O)O)c1` here?
The Potency was “inactive”.

With `CC12CC3CC(C)(C1)CC(N)(C3)C2` as the molecule, how does the Potency read?
Its Potency is “inactive”.

With `COC(=O)C1=C(C)NC(C)=C(C(=O)OC(C)C)C1c1cccc2nonc12` (stereo unspecified) as the molecule, how does the Potency read?
The Potency was “inactive”.

With `OC(Cn1cncn1)(Cn1cncn1)c1ccc(F)cc1F` as the molecule, how does the Potency read?
The Potency was “inactive”.

Which Potency does the source give for `NC1[C@H]2CN(c3nc4c(cc3F)c(=O)c(C(=O)O)cn4-c3ccc(F)cc3F)C[C@@H]12` (stereo partly specified) here?
The Potency was “inactive”.

For `COC(=O)Nc1nc2ccc(C(=O)c3ccccc3)cc2[nH]1`, which Potency is on record?
Its Potency is “inactive”.

For `CC[C@@H]([C@H](C)O)n1ncn(-c2ccc(N3CCN(c4ccc(OC[C@@H]5CO[C@@](Cn6cncn6)(c6ccc(F)cc6F)C5)cc4)CC3)cc2)c1=O`, which Potency is on record?
The Potency was “inactive”.

With `CCOC(=O)c1ncn2c1CN(C)C(=O)c1cc(F)ccc1-2` as the molecule, how does the Potency read?
Its Potency is “inactive”.

Which Potency does the source give for `Cc1ccccc1N1C(=O)c2cc(S(N)(=O)=O)c(Cl)cc2NC1C` (stereo unspecified) here?
Its Potency is “inactive”.

With `NC12CC3CC(CC(C3)C1)C2` as the molecule, how does the Potency read?
Its Potency is “inactive”.

With `O=C(O)c1cn(C2CC2)c2cc(N3CCNCC3)c(F)cc2c1=O` as the molecule, how does the Potency read?
The Potency was “inactive”.

For `CC(C)NCC(O)c1ccc(O)c(O)c1` (stereo unspecified), which Potency is on record?
The Potency was “inactive”.

Which Potency does the source give for `COCCCOc1cc(C[C@@H](C[C@H](N)[C@@H](O)C[C@H](C(=O)NCC(C)(C)C(N)=O)C(C)C)C(C)C)ccc1OC` here?
The Potency was “inactive”.

For `CCC1(c2ccccc2)C(=O)NCNC1=O`, which Potency is on record?
The Potency was “inactive”.

With `C=C(c1ccc(C(=O)O)cc1)c1cc2c(cc1C)C(C)(C)CCC2(C)C` as the molecule, how does the Potency read?
Its Potency is “inactive”.

With `CN(CCOc1ccc(CC2SC(=O)NC2=O)cc1)c1ccccn1` (stereo unspecified) as the molecule, how does the Potency read?
The Potency was “inactive”.

For `NC(=O)OCC(COC(N)=O)c1ccccc1`, which Potency is on record?
The Potency was “inactive”.

Which Potency does the source give for `CCCN[C@H]1CCc2nc(N)sc2C1` here?
The Potency was “inactive”.

For `O=NN(CCCl)C(=O)NC1CCCCC1`, which Potency is on record?
Its Potency is “inactive”.

Which Potency does the source give for `C[C@@H](O)[C@H]1C(=O)N2C(C(=O)O)=C(S[C@@H]3CN[C@H](C(=O)N(C)C)C3)[C@H](C)[C@H]12` here?
The Potency was “inactive”.

With `N[C@@H]1CONC1=O` as the molecule, how does the Potency read?
The Potency was “inactive”.

For `NC(=O)NO`, which Potency is on record?
The Potency was “inactive”.

With `Cc1nccn1CC1CCc2c(c3ccccc3n2C)C1=O` (stereo unspecified) as the molecule, how does the Potency read?
Its Potency is “inactive”.

With `CN(C)/N=N/c1nc[nH]c1C(N)=O` as the molecule, how does the Potency read?
Its Potency is “inactive”.

With `NC[C@H](O)c1ccc(O)c(O)c1` as the molecule, how does the Potency read?
The Potency was “inactive”.

Which Potency does the source give for `C[C@@H](c1ncncc1F)C(O)(Cn1cncn1)c1ccc(F)cc1F` (stereo partly specified) here?
The Potency was “inactive”.

With `CC(=O)Oc1cc2c(s1)CCN(C(C(=O)C1CC1)c1ccccc1F)C2` (stereo unspecified) as the molecule, how does the Potency read?
Its Potency is “inactive”.

For `CC1(C)S[C@@H]2[C@H](NC(=O)C(C(=O)O)c3ccccc3)C(=O)N2[C@H]1C(=O)O` (stereo partly specified), which Potency is on record?
The Potency was “inactive”.

For `CCn1cc(C(=O)O)c(=O)c2cc(F)c(N3CCNCC3)cc21`, which Potency is on record?
Its Potency is “inactive”.

For `CC(C(=O)O)c1cccc(C(=O)c2ccccc2)c1` (stereo unspecified), which Potency is on record?
The Potency was “inactive”.

With `CN(C)CCc1c[nH]c2ccc(CS(=O)(=O)N3CCCC3)cc12` as the molecule, how does the Potency read?
The Potency was “inactive”.

Which Potency does the source give for `CCn1cc(C(=O)O)c(=O)c2ccc(C)nc21` here?
Its Potency is “inactive”.

For `CCOc1ccccc1OCCN[C@H](C)Cc1ccc(OC)c(S(N)(=O)=O)c1`, which Potency is on record?
The Potency was “inactive”.
